PubChem BioAssay AID1851 (National Center for Advancing Translational Sciences (NCATS), 2009)
Several values for one entry are separate records, joined by “and”; a condition that tells them apart may be missing. Equal values may be shown once. Out of some 16,000 compounds screened, about 2,600 (16%) were called active. About 20% were inconclusive and are not listed. Calls follow the shape of the dose curve; as a rule, active = well fitted curve in the direction sought with a large enough effect; inconclusive = small, poorly fitted or top-dose-only effect, or effect the other way; inactive = no such curve, though single readings can be large or run the other way. Only a sample is shown. Where a structure was tested more than once in an assay, its records may differ in their call.

Target: Cytochrome P450 2D6 (Homo sapiens) (UniProt P10635)
Assay: Cytochrome panel assay with activity outcomes
Conditions: recombinant CYP, pro-luciferin dealkylation, luminescence, p450-cyp2d6; series mostly up to 57.1 µM; activity, negative = inhibition: at the top concentration
% is scaled to controls: 0 for no effect and ±100 for the full control effect.

Sequence of Cytochrome P450 2D6 (Homo sapiens) (P10635 whole entry, looked up): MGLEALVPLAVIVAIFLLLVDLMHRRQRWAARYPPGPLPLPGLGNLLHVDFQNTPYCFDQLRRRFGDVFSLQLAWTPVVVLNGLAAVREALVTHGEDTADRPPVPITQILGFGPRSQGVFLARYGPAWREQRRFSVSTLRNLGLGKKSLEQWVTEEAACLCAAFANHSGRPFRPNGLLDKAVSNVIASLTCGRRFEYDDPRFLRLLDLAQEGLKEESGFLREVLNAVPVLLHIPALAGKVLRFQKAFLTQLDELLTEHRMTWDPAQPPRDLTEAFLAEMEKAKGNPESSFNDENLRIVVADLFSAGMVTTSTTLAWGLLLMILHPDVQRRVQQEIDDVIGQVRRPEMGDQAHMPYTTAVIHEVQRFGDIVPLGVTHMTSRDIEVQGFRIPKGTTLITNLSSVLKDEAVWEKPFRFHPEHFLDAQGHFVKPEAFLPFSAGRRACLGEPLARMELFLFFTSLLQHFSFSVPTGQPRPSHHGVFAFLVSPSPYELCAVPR

activity, negative = inhibition, inactive:
Cc1ccc2c(c1)-c1c(cnn1CC(=O)O)CO2 12.2%, CCC/C=C(\CCC)C(NC(=O)c1ccc(-c2ccccc2)cc1)c1ccc(C(=O)OC)cc1 (stereo not given) 2.92%, Cc1ccc(C(=O)CN(C(=O)c2ccc(Cl)cc2)N2C(=O)c3ccccc3C2=O)cc1 -2.54%, C/C=C\C1=C(CO)C(=O)C2O[C@]2(CC=C(C)C)C1=O (stereo not given in full) 0.497% [at 11.4 µM], COC(=O)Cn1c(CN(Cc2ccccc2)Cc2ccccc2)nc2c1c(=O)[nH]c(=O)n2C -9.02%, COc1cc(C(=O)N2CCN(C(=O)c3ccccc3)CC2)cc(OC)c1OC -0.531%, COc1ccc(-c2cc(C(=O)Nc3cc(OC)c(OC)c(OC)c3)no2)cc1OC -1.21%, CC1=C(CC(=O)O)c2cc(F)ccc2/C1=C\c1ccc(S(C)(=O)=O)cc1 8.35%, CCOC(=O)N1CCN(C(=O)c2ccc3nc(SCc4ccc(F)cc4)n(C)c3c2)CC1 -13.8%, Cc1cnc(CNc2ncncc2-c2ccoc2)cn1 -4.95%, Cc1c(C)c2c(c(C)c1O)CC[C@@](C)(C(=O)O)O2 0.454% [at 25.6 µM], Clc1cccc(Oc2cnc3ccccc3n2)c1 -2.63%, C[C@@H]1C[C@H](OC(=O)c2ccccc2O)CC(C)(C)C1 -4.22% [at 25.6 µM], O=C(CN1C(=O)NC2(CCCCCC2)C1=O)N1CCN(S(=O)(=O)c2ccc(Cl)cc2)CC1 -19.7%, COc1ccc(C(=O)N2CCCCC2)cc1S(=O)(=O)Nc1ccccc1 -10.2%, c1ccc2cc(Sc3ncnc4c3oc3ccccc34)ccc2c1 -3.02%, CC1=CC(=O)CC(C)(C)[C@]1(O)/C=C\C(C)=C\C(=O)O 11.4% [at 11.4 µM], CN(C)CCNS(=O)(=O)N(C)C 5.07% [at 11.4 µM], COC(=O)c1c(NC(=O)Cn2cc([N+](=O)[O-])cn2)sc2c1CCC2 4.71%, O=C(c1sc2ccccc2c1Cl)N1CCN(c2ccc(F)cc2)CC1 -28%, O=c1c(-c2ccc(F)cc2)nc2cnc(N3CCOCC3)nc2n1C[C@H]1CCCO1 1.02%, COc1ccc(Cc2nnc(NC(=O)c3cccc([N+](=O)[O-])c3C)s2)cc1 15.9%, COc1cc(OC)c2c(c1Cl)O[C@@]1(C2=O)[C@H](C)CC(=O)C[C@@H]1OC 12.5% [at 25.6 µM], COCCn1c(=O)c(-c2cc(F)cc(F)c2)nc2cnc(Oc3ccccc3)nc21 2.61%, CSc1nc2c(c(C(F)(F)F)n1)CC(C)CC2 (stereo not given) -28.2%, CSc1nc(N)c2ncn([C@@H]3O[C@@H](COP(=O)(O)OP(=O)(O)O)[C@@H](O)[C@H]3O)c2n1 -2.12%, COc1ccc(N2C(=O)NC(NC(=O)c3ccncc3)(C(F)(F)F)C2=O)cc1 (stereo not given) 4.25%, Cc1nc(SCC(=O)Nc2c(C)n(C)n(-c3ccccc3)c2=O)nc(C)c1C 5.71%, CC(C)C(=O)N[C@H]1CCCN1C(=O)/C=C\c1ccccc1 -5.27% [at 11.4 µM], O=C(Nc1ccc2ccccc2c1)c1onc2c1CCCC2 -9.53%, CCOc1cc(CN2CCN(c3ccc(C(C)=O)cc3)CC2)ccc1OC -1.52%, N#[N+]c1ccc(Nc2ccccc2)cc1 7.95% [at 11.4 µM], CCN1C(=O)/C(=C/C=C2/SCCN2C)SC1=S -9.1%, O=C1c2ccccc2C(=O)C1c1ccccc1 -1.66% [at 25.6 µM], CC(C)[C@H](Sc1nc(N)nc2nc[nH]c12)C(=O)O 2.46% [at 11.4 µM]

AC50, active:
CCc1cccc(N(C)C(N)=Nc2cccc3ccccc23)c1 0.2 µM, Cc1nc2c(O)cccc2c(=O)[nH]1 12.6 µM, Cc1ccc(S(=O)(=O)Nc2ccc(=O)n(Cc3ccc(Cl)c(Cl)c3)c2)cc1 3.98 µM, COc1cccc(-c2cncnc2NCc2ccc(OC)cc2OC)c1 7.94 µM, CC(=O)N1CCC2(CC1)CCN(C(c1ccccc1)c1ccccc1)CC2 7.94 µM, NCCSCc1ccccc1Cl 3.16 µM, CC(C)OC(=O)CN1CCN(C2c3ccccc3-c3ccccc32)CC1 0.251 µM, O=C(c1cnccn1)N1CCC[C@@]2(CCN(Cc3cc(C(F)(F)F)cc(C(F)(F)F)c3)C2)C1 3.16 µM, CC1(C)C(=O)NC2=C1C(=O)C(=O)c1ccccc12 2.51 µM

AC50, inactive and 2 µM (active):
CC1=C(\C=C/C(C)=C/C=C\C(C)=C\C(=O)O)C(C)(C)CCC1
